Data: PubChem BioAssay
Activity calls are given as the source filed them.

Key:
[1] = system: PRMT1 (protein arginine N-methyltransferase 1); experiment: PRMT1 binders on small-molecule microarrays, primary screen, biochemical, small-molecule microarray, 635 nm fluorescence (AID 1088); conditions: small-molecule microarray binding, higher = more signal;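 further: binding of Prmt1 protein to compounds spotted on small-molecule microarray slides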
[2] = yeast growth modulation, basal conditions, primary screen, YJM789 clinical isolate, OD600, 24 h (AID 1089);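 further: growth of clinical yeast isolate S. cerevisiae YJM 789 seeded 1000 cells per well; test concentration not given here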; conditions: S. cerevisiae YJM789 growth, higher = more signal, called active from +8 up or from −8 down
[3] = fission yeast growth modulation, primary screen, strain 972, OD600, 24 h, no modulator (AID 1090);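 further: basal condition with compound alone and no growth modifier present; test concentration not given here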; conditions: S. pombe 972 growth, higher = more signal, called active from +8 up or from −8 down
[4] = S. cerevisiae growth modulation with rapamycin, primary screen, strain BY4716, OD600, 96 h (AID 1091); conditions: higher = more signal, called active from +8 up or from −8 down; further: test concentration not given here
[5] = target: Torsin-1A-interacting protein 2 (Homo sapiens) (UniProt Q8NFQ8); experiment: LULL1 binders on small-molecule microarray, primary screen, cell lysate, human LULL1 lysate, 635/667 nm fluorescence (AID 1092); conditions: hLULL1 lysate binding, 635 nm fluorescence, higher = more signal;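 further: probe is lysate of COS7 cells overexpressing human LULL1; score merges per-feature 667 nm fluorescence with signal-to-noise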
[6] = E. coli growth modulation, two-sided OD650, primary screen, E. coli filamentation project, strain DRC41, 24 h (AID 1093); conditions: OD650, 24 h, higher = more signal, called active from +8 up or from −8 down;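 further: MC1000 strain lacking acrAB efflux and sulA so SOS filamentation is blocked; test concentration not given here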
[7] = small-molecule microarray binders of probe aLefty2, primary screen, biochemical, biotinylated probe, 635/667 nm fluorescence (AID 1094); conditions: higher = more signal;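 further: score merges spot fluorescence near 667 nm with spot signal-to-noise ratio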
[8] = system: Noggin (protein binding on small-molecule microarray); experiment: Noggin binders on small-molecule microarray, primary screen, biochemical, 635/667 nm fluorescence (AID 1095); conditions: 635 nm fluorescence, higher = more signal;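 further: score merges 667 nm feature fluorescence with signal to noise over triplicate slides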
[9] = target: Neurogenic locus notch homolog protein 3 (Homo sapiens) (UniProt Q9UM47); experiment: NOTCH3 binders on small-molecule microarray, primary screen, biochemical, 635/667 nm fluorescence (AID 1096); conditions: NOTCH3 binding, 635 nm fluorescence, higher = more signal
[10] = small-molecule microarray binders of probe aEGFR, primary screen, biochemical, biotinylated probe, 635/667 nm fluorescence (AID 1097); conditions: higher = more signal;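 further: probe is a biotinylated anti-EGFR antibody binding compounds printed on slides; score combines fluorescence near 667 nm and signal to noise of each spot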

Neurogenic locus notch homolog protein 3 (Homo sapiens), sequence (Q9UM47 whole entry, looked up): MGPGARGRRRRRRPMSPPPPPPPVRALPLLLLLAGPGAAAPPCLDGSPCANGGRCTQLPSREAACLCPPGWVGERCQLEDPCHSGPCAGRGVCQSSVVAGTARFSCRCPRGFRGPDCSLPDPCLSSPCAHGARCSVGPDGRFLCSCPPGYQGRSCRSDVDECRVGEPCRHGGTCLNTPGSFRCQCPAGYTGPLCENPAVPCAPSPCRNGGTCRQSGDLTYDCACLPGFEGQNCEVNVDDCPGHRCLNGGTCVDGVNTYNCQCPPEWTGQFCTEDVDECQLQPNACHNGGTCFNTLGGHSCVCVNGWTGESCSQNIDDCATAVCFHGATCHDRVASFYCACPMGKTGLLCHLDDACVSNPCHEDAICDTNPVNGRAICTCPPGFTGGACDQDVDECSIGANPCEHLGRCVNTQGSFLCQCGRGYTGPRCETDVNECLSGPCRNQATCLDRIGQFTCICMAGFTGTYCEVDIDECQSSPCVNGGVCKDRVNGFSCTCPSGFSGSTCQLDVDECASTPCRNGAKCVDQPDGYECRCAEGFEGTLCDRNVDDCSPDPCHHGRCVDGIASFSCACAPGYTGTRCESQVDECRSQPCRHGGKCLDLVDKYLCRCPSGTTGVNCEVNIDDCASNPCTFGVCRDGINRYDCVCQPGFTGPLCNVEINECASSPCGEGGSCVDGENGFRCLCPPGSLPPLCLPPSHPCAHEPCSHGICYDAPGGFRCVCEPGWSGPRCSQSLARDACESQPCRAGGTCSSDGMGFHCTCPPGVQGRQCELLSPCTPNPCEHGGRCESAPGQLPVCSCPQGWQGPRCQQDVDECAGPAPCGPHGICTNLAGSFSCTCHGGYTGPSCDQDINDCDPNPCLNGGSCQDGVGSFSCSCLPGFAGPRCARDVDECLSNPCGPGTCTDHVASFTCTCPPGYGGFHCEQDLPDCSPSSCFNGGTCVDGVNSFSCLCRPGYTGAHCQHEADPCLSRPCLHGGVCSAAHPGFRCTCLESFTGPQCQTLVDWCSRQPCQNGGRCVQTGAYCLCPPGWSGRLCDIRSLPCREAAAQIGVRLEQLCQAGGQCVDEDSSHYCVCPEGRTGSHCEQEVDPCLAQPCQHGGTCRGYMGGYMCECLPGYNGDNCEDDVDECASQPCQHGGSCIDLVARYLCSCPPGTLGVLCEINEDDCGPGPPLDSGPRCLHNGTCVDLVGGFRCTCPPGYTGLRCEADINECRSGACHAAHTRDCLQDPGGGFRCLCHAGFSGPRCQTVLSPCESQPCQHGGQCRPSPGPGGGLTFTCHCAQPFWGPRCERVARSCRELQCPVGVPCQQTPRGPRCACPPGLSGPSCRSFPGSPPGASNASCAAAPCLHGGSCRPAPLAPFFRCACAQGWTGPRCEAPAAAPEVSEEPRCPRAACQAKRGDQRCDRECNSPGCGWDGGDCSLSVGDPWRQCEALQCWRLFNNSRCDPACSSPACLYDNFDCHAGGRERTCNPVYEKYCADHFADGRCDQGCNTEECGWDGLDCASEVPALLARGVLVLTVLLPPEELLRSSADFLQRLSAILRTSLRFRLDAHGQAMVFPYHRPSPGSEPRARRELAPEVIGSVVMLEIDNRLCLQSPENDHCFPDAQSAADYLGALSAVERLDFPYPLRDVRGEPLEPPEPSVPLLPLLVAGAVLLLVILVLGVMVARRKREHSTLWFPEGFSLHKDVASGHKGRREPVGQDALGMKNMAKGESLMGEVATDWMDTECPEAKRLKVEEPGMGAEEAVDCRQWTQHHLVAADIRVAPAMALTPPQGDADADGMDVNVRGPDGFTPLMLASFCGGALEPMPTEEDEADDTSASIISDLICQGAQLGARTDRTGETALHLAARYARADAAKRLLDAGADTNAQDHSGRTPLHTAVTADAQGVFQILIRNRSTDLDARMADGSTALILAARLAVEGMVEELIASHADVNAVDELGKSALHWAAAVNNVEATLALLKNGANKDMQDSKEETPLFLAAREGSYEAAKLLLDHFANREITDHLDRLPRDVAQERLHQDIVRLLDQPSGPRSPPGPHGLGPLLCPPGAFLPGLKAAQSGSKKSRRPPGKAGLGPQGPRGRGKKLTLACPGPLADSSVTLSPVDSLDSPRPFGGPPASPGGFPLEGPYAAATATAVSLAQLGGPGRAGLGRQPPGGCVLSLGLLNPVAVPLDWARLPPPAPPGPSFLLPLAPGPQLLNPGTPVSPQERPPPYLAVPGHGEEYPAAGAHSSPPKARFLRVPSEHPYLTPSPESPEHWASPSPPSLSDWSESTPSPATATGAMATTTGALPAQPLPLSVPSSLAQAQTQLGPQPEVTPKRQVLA
Torsin-1A-interacting protein 2 (Homo sapiens), sequence (Q8NFQ8 whole entry, looked up): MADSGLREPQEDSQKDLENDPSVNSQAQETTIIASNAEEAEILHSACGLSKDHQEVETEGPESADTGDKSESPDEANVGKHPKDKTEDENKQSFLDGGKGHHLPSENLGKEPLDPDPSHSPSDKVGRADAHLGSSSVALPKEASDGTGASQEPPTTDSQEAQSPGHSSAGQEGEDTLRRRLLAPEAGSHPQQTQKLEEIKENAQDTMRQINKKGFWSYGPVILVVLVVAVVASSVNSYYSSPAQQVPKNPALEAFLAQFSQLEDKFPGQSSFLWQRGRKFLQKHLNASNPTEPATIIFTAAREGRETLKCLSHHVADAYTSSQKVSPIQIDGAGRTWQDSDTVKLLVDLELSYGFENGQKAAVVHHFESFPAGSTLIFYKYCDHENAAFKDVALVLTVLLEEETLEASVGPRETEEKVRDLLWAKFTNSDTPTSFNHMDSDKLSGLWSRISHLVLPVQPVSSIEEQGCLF

| Compound | composite z-score [1] | z-score [2] | z-score [3] | z-score [4] | composite z-score [5] | z-score [6] | composite z-score [7] | composite z-score [8] | composite z-score [9] | composite z-score [10] |
| --- | --- | --- | --- | --- | --- | --- | --- | --- | --- | --- |
| NCCCCCCNC(=O)[C@H]1C[C@H]2C(=O)N[C@@H](Cc3ccccc3)C(=O)N2[C@H]1c1ccc(O)cc1 | 1.11 | -1.8 (inactive) | -0.599 (inactive) | -1.24 (inactive) | 2.45 | 0.933 (inactive) | -0.0824 | 1.07 | 0.272 | -0.0685 |
| COc1ccc([Si](C)(C)[C@H]2[C@H](CCO)O[C@@]3(C(=O)N(Cc4cccc(N5CCCCC5=O)c4)c4ccccc43)[C@@H]2C)cc1 | 1.54 | 2.01 (inactive) | -1.99 (inactive) | 2.68 (inactive) | 1.56 | 0.525 (inactive) | -0.0732 | 0.296 | 0.896 | 0.214 |
| C=C(C(=O)CC[C@H](OC(=O)c1cccnc1)c1ccc(CO)o1)C(C)C | 1.51 | -1.23 (inactive) | -0.796 (inactive) | -0.719 (inactive) | 1.34 | -0.605 (inactive) | 0.152 | 1.02 | 0.623 | 0.0504 |
| O=C1OC[C@@H](c2ccccc2)N2CC(/C=C/c3ccccc3)=CC12 (stereo not given in full) | -1.07 | 0.0482 (inactive) | -1.27 (inactive) | 0.321 (inactive) | -0.79 | 0.701 (inactive) | -0.158 | -1.37 | -0.0841 | -0.425 |
| COCCOC(=O)N1C(=O)[C@@]2(c3cc(C#CC4(O)CCCCCC4)ccc31)[C@H](C(N)=O)[C@H]1C(=O)O[C@H](c3ccccc3)[C@H](c3ccccc3)N1[C@@H]2c1ccccc1OCCO | 1.54 | 1.53 (inactive) | -0.0153 (inactive) | 4.1 (inactive) | 2.49 | 0.58 (inactive) | -0.484 | 1.09 | 1.08 | 0.445 |
| COCCOC(=O)N1C(=O)[C@@]2(c3cc(C#CC4(O)CCCCCC4)ccc31)[C@H](c1ccccc1OCCO)N1[C@H](c3ccccc3)[C@H](c3ccccc3)OC(=O)[C@H]1[C@@H]2C(N)=O | 1.54 | 1.74 (inactive) | 0.699 (inactive) | 5.17 (inactive) | 2.24 | -0.175 (inactive) | -0.102 | 1.06 | 1.05 | 0.0254 |
| Cc1ccc(S[C@]2(C(=O)NCC(C)C)CC(=O)N(Cc3ccccc3Cl)[C@@H]2c2ccc(CO)cc2I)cc1 | 0.939 | -1.38 (inactive) | -1.87 (inactive) | 0.0522 (inactive) | 1.8 | -0.712 (inactive) | 0.225 | -1.08 | -0.309 | -0.304 |
| CC(C)(C)OC(=O)CC[C@]1(C(=O)O)N=C(c2ccc(OCCCO)cc2)O[C@H]1c1ccccc1 | -0.147 | -0.627 (inactive) | -0.573 (inactive) | -1.97 (inactive) | 2.2 | 0.461 (inactive) | -0.0226 | -0.0257 | 0.154 | -0.0485 |
| Cc1ccc(S[C@]2(C(=O)NCCN3CCOCC3)CC(=O)N(Cc3ccccc3C(F)(F)F)[C@@H]2c2ccc(CO)cc2I)cc1 | 0.783 | -1.57 (inactive) | -4.24 (inactive) | 0.176 (inactive) | 1.2 | -0.28 (inactive) | -0.145 | -0.586 | -0.689 | -0.233 |
| CC(C)N1C(=O)[C@@]2(c3ccc([N+](=O)[O-])cc3)CC(=O)N(C3CCCCC3)[C@@H]2c2ccc(CO)cc21 | 1.27 | -1.78 (inactive) | 0.353 (inactive) | -2.19 (inactive) | 0.198 | -1.43 (inactive) | -0.103 | 0.622 | -0.509 | -0.0565 |
| O=C1O[C@@H](c2ccccc2)[C@@H](c2ccccc2)N2[C@@H](c3ccc(O)cc3)[C@]3(C(=O)Nc4ccccc43)[C@@H](C(=O)Nc3nc4ccccc4s3)[C@H]12 | 1.51 | 0.813 (inactive) | 0.849 (inactive) | 1.4 (inactive) | 2.77 | -0.0768 (inactive) | -0.15 | 0.797 | 0.881 | -0.132 |
| NCCCCCNC(=O)[C@@H]1C[C@@H]2C(=O)N[C@@H](CCCCN)C(=O)N2[C@@H]1c1cccc(OCCO)c1 | 0.61 | 0.656 (inactive) | 0.212 (inactive) | -0.0182 (inactive) | 0.557 | 0.767 (inactive) | 0.119 | 0.878 | 0.702 | -0.0306 |
| CN1C(=O)C2C(C1=O)C1C=C(c3ccc(CO)cc3)C2C(c2cccs2)N1Cc1cccc(OC(F)(F)F)c1 (stereo not given) | 1.55 | -1.68 (inactive) | -2.57 (inactive) | 3.35 (inactive) | 2.65 | 0.907 (inactive) | 0.0007 | 1.38 | 1.09 | -0.013 |
| NC(=O)NCC#Cc1ccc2c(c1)[C@]1(C(=O)N2)[C@H](c2ccc(O)cc2)N2[C@H](c3ccccc3)[C@H](c3ccccc3)OC(=O)[C@H]2[C@@H]1C(=O)Nc1nc2ccccc2s1 | 1.39 | 4.88 (inactive) | 4.35 (inactive) | 8.57 (active) | 1.07 | 1.06 (inactive) | 0.122 | 1.05 | 0.362 | -0.0975 |
